From PubChem BioAssay (EPA / NIEHS)
Active and inactive are the calls of the source. How the source made its calls: active means hit-call score of the fitted dose curve at least 0.9, where 1 is the maximum; inactive means score below 0.9.

assay: CCTE_Simmons_MITO_basal_resp_rate: CCTE's HepG2 Seahorse XF Respirometric Screening Assay at Basal Respiratory State, Simmons Lab (AID 2284001); conditions: actives raise or lower the signal
How it was run: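 HepG2 respirometry; 7-pt titration 125 nM–100 uM final; kinetic OCR at 6 min intervals for 72 min; n=3 biological, technical singles; DMSO baseline, gain or loss fit; fenpyroximate (decrease) and 2,4-DNP (increase) controls.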

Row | Compound | AC50 | outcome
1 | CCn1nc(Cc2ccccc2)cc1C1CCN(C[C@H]2C[C@H](N(C)[C@@H](C(=O)O)C(C)C)C[C@@H]2c2cccc(F)c2)CC1 | 27.8 µM (active) | 
2 | CC(C)c1cccc(C(C)C)c1N1C(=O)c2ccc(O)cc2C1=O | 20 µM (active) | 
3 | Nc1cccc(N)c1 |  | inactive
4 | CC(C)CC(C)(O)C#CC(C)(O)CC(C)C (stereo not given) | 50 µM (active) | 
5 | Cc1c(-c2cccnc2)c2ccccc2n1CCCCC(=O)O | 26.7 µM (active) | 
6 | Cn1c(=O)cc(Oc2ccc(F)cc2F)c2cnc(NCC(C)(C)O)nc21 |  | inactive
7 | CCOC(=O)COc1ccc2c(c1)CC(NCC(O)c1cccc(Cl)c1)CC2 (stereo not given) | 32.9 µM (active) | 
8 | CC(C)=CCC/C(C)=C/CO | 45.7 µM (active) | 

assay: CCTE_Simmons_MITO_inhib_resp_rate: CCTE's HepG2 Seahorse XF Respirometric Screening Assay at Inhibited Respiratory State [full ETC block], Simmons Lab (AID 2284006); conditions: actives raise or lower the signal
How it was run: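 HepG2 cells on Seahorse XF96; oxygen consumption measured after test compound, then FCCP, then rotenone/antimycin A injections over 72 min. Test chemicals at 7 concentrations, 125 nM–100 uM final. OCR fitted bidirectionally versus DMSO.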

Row | Compound | outcome | AC50
9 | CCn1nc(Cc2ccccc2)cc1C1CCN(C[C@H]2C[C@H](N(C)[C@@H](C(=O)O)C(C)C)C[C@@H]2c2cccc(F)c2)CC1 | inactive | 
10 | CC(C)c1cccc(C(C)C)c1N1C(=O)c2ccc(O)cc2C1=O | inactive | 
11 | Nc1cccc(N)c1 |  | 28.7 µM (active)
12 | CC(C)CC(C)(O)C#CC(C)(O)CC(C)C (stereo not given) | inactive | 
13 | Cc1c(-c2cccnc2)c2ccccc2n1CCCCC(=O)O | inactive | 
14 | Cn1c(=O)cc(Oc2ccc(F)cc2F)c2cnc(NCC(C)(C)O)nc21 | inactive | 
15 | CCOC(=O)COc1ccc2c(c1)CC(NCC(O)c1cccc(Cl)c1)CC2 (stereo not given) | inactive | 
16 | CC(C)=CCC/C(C)=C/CO | inactive | 

assay: CCTE_Shafer_MEA_acute_spike_number: CCTE's Neural Acute Assay for Total Number of Spikes, Shafer Lab (AID 2284008); conditions: not given;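 on AC50: curve fitted for decrease in spike count so AC50 reflects inhibitors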
How it was run: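 Rat cortical cultures, DIV 13/15, 37 C. 40 min baseline rec, cpd 0.03-40 uM, 40 min post-dose rec. Band-pass 300-5000 Hz, spike threshold 8x rms; % change in spike count per well, DMSO neg ctrl, loss-of-signal fit.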

Row | Compound | outcome | AC50
17 | On1ccccc1=S | inactive | 
18 | CC[C@H]1CC[C@H](NCc2cc3c(cc2OC)[C@H]2C[C@H]2C(=O)N3C)[C@H](c2ccccc2)N1 |  | 3.07 µM (active)
19 | O=P(OC(CCl)CCl)(OC(CCl)CCl)OC(CCl)CCl | inactive | 
20 | CC[C@H]1OC(=O)[C@H](C)[C@@H](O[C@H]2C[C@@](C)(OC)[C@@H](O)[C@H](C)O2)[C@H](C)[C@@H](O[C@@H]2O[C@H](C)C[C@H](N(C)C)[C@H]2O)[C@](C)(O)C[C@@H](C)C(=O)[C@H](C)[C@@H](O)[C@]1(C)O | inactive | 
21 | Cn1c(=O)c2c(ncn2C)n(C)c1=O | inactive | 
22 | Cn1cnc([N+](=O)[O-])c1Sc1ncnc2nc[nH]c12 | inactive | 
23 | CCCCC(CC)COC(=O)CCCCCCCCC(=O)OCC(CC)CCCC (stereo not given) | inactive | 
24 | CCCCCCCCCCCCc1ccccc1 | inactive | 
25 | O=C(O)CCN(C1(C(=O)NO)CCCC1)S(=O)(=O)c1ccc(Oc2ccc(F)cc2)cc1 | inactive | 
